This is one part of a sample in which hits are shown more often than they occur.
ST2 IL33 inh: inhibitors of human ST2 (IL1RL1) binding to IL-33, primary screen, biochemical, AlphaLISA. Interleukin-1 receptor-like 1 (Homo sapiens), Q01638. AlphaLISA ST2-Fc/biotin-IL-33 interaction, 1 h. inhibition, % for hits at 17 µM. 78,000 tested, 2.3% active. AID 1259354, 2018; in the data active means inhibition above about 30%
Target sequence (Q01638 whole entry, looked up): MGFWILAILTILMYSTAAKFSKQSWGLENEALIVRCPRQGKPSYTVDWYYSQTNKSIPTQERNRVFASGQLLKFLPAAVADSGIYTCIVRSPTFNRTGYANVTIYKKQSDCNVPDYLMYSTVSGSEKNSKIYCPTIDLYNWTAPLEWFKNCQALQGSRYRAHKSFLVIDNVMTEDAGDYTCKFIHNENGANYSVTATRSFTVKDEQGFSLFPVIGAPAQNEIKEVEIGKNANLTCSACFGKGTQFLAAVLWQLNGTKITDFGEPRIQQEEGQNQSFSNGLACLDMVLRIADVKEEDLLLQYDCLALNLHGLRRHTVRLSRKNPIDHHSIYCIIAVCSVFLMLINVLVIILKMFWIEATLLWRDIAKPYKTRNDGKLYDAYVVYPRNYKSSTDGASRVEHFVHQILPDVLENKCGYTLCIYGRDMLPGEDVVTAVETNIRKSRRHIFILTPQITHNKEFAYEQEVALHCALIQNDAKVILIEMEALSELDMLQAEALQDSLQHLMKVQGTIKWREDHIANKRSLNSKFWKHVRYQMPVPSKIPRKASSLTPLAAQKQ
* hit, by the source's call; i = inactive; ! = not active in a repeat.

SMILES	ST2 IL33 inh
Cc1ccc(N2NC(=O)/C(=C/c3ccc(N(C)C)c(Br)c3)C2=O)cc1Cl	i
CC1=C(C(=O)Nc2ccccc2)C(c2ccccc2Cl)C(C#N)=C(SCC#N)N1 (stereo not given)	i
O=C(Nc1c(-c2ccc(F)cc2)nc2ccccn12)c1ccc2c(c1)OCO2	i
Cc1ccc2oc(-c3ccc(F)cc3)nc2c1	i
CCN(CC)C(=O)CC[C@@H]1CNC(=O)[C@@H]2C[C@H](NC(=S)Nc3ccccc3)CN12	36%*
CC1=C(C(=O)Nc2ccc(F)cc2F)C(c2cccs2)C2=C(CCCC2=O)N1 (stereo not given)	i
Nc1ccc(CCc2nc3ccc(N)cc3[nH]2)cc1	i
Cc1cc2ccccc2c(=O)n1CC(=O)NCC(=O)Nc1ccc(C(F)(F)F)cc1	i
COc1ccc(C=Nc2cc(Cl)c(N)c(Cl)c2)cc1	85%*
COc1ccc(CNc2ccc3c(c2)ncn3C(C)(C)C)cc1OC	i
O=C(CC[C@@H]1CNC(=O)[C@@H]2C[C@H](NC(=S)Nc3ccccc3)CN12)NC1CC1	i
COc1ccc(C(=O)N2CCCCCC2)cc1OC	i
CN1C[C@@H](NC(=O)CC(C)(C)C)C[C@H]1c1nc(-c2cnccn2)no1	34%*
COc1ccc2nc3oc(C(=O)Nc4cc(Cl)ccc4OC)cc3cc2c1	i
CC(=O)N1c2ccccc2NC2=C(C(=O)CCC2)C1c1ccc(Cl)c(Cl)c1 (stereo not given)	i
O=S(=O)(Nc1ccccn1)c1ccc(Br)cc1	i
O=C(Nc1ccc2nn(-c3ccc(Cl)cc3)nc2c1)c1cccc(F)c1	i
O=[N+]([O-])c1ccccc1S(=O)(=O)NCc1cccnc1	i
O=C(Nc1ccc(O)c(-c2nc3ccccc3o2)c1)c1cccc(Cl)c1Cl	i
CCOC(=O)N1CCN(C(=O)c2ccc(N3CCC(NCCc4cccs4)CC3)cc2)CC1	i
N#Cc1nc(COc2ccccc2Cl)oc1N1CCCC1	73%*
O=[N+]([O-])c1cccc(-c2ncnn2-c2ccc(Br)cc2F)c1	i
CN(C)CC(=O)Nc1ccc(-c2nc3cc(NC(=O)CN(C)C)ccc3o2)cc1	i
CCCCOc1ccc(-c2nc(C(N)=O)c3c(n2)n(-c2ccc(F)cc2)c(=O)n3C)cc1	i
COCCN1C(=O)CO[C@H]2CN(Cc3cnc4ccccc4c3)C[C@H]21	i
SMILES	ST2 IL33 inh
CC1=C[C@@H](CNS(=O)(=O)c2cccc(C#N)c2)[C@H](C(C)C)C[C@H]1CC(=O)Nc1ccccn1	i
O=[N+]([O-])c1ccc(NC(c2ccccn2)c2ccc3cccnc3c2O)cc1 (stereo not given)	31%*
Cc1ccc(-c2nnc(N3CCN(C)CC3)c3ccccc23)cc1C	i
Clc1ccc(OCCNCc2ccco2)cc1	i
O=C(Cn1nc(-c2ccccc2)ccc1=O)NCCCN1CCC(Cc2ccccc2)CC1	53%*
Cc1cc2nc(COc3ccc(Cl)cc3NC(=O)C3CCCCC3)cc(=O)n2o1	i
COc1ccccc1NC(=O)c1ccc(OC)c(OC)c1	i
CCCCc1ncc(CN2CCN(Cc3ccc(OCC)cc3)C(CCO)C2)[nH]1 (stereo not given)	i
CCOc1cc(OCC)cc(C(=O)N2CCN(c3ccc([N+](=O)[O-])cc3)CC2)c1	i
Cn1c(-c2ccccc2)cnc1SCc1csc(N)n1	i
COc1ccc2cc3cc(C(=O)NCCCN4CCN(C)CC4)oc3nc2c1	i
CC1CCCC[C@H]2C(=O)C=C[C@H](O)[C@@H]2CC(=O)O1 (stereo not given in full)	46%*
CCOC(=O)c1c(NC(=O)c2c(C)cc(C)cc2C)sc(C)c1C	i
Cc1cc(Cl)ccc1NC(=O)CSc1cccc2cccnc12	i
COc1cc(/C=C2/C(=O)NN(c3ccc(C)c(Cl)c3)C2=O)cc(OC)c1OC	i
O=[N+]([O-])c1ccc(S(=O)(=O)NC2C3CC4CC(C3)CC2C4)cc1 (stereo not given)	i
CSc1ccccc1C(=O)Nc1ccc(S(=O)(=O)N2CCOCC2)cc1	i
COCCCNC(=O)c1cc2c(=O)n3ccccc3nc2n1C	i
COc1cc(Br)cc(/C=C/c2ccc3cccc(O)c3n2)c1O	38%*
CC(=O)n1cc(C(C[N+](=O)[O-])SCCN)c2ccccc21 (stereo not given)	30%*
CC(=O)Nc1ccc(S(=O)(=O)Nc2ccc3n(c2=O)C[C@H]2C[C@@H]3CN(C(=O)NC3CCCCC3)C2)cc1	i
COc1ccccc1C(=O)Oc1ccc2c(c1)C(C)=CC(C)(C)N2	i
Cc1nc(NCC2CCCO2)c2sc3nc4c(cc3c2n1)COC(C)(C)C4 (stereo not given)	i
COc1ccc(O)c(C(=O)CC(=O)c2ccccc2)c1	32%*
CCN(CC)C(=O)C1CCCN(C(=O)Cn2nnnc2CN(C)C(C)C)C1 (stereo not given)	i
SMILES	ST2 IL33 inh
O=C(c1ccc([N+](=O)[O-])cc1)N1CCSC1c1cccc(Cl)c1 (stereo not given)	i
COc1ccc(OCC(=O)c2ccc(F)cc2)cc1	i
Cc1ccc(-n2c(SCc3cccc(F)c3)nc3c(c2=O)SCC3)cc1	33%*!
O=[N+]([O-])c1cc2c(cc1C=Nc1ccc(I)cc1)OCO2	i
CN1CCN(CC(O)COCc2ccccc2)CC1 (stereo not given)	i
Cc1ccccc1Cn1nc(C)c(NC(=O)CCCn2nc([N+](=O)[O-])c(Cl)c2C)c1C	i
CCc1csc(CNC(=O)c2csc(C)n2)n1	i
O=C(Nc1ccc(Cl)cc1)c1cc(=O)c2ccccc2o1	i
COc1ccc(N=Cc2cc3c(cc2O)OC(N)=C(C#N)C3c2cccc(F)c2)cc1 (stereo not given)	33%*
Cc1ccc(C)c(NS(=O)(=O)c2cccc3c2C(=O)c2ccccc2C3=O)c1	54%*
COc1ccc(-n2nc(C(=O)NC3CC3)c3c4ccccc4n(C)c3c2=O)cc1Cl	i
Cc1cccc(C(=O)Nc2cccc(Cl)c2)c1	i
O=c1oc(-c2ccccc2Cl)nc2sc3c(c12)CCC3	45%*
N#Cc1cccn1Cc1ccc(F)cc1Cl	i
COc1ccccc1NC(=O)CN1C(=O)CC(c2ccccc2)=Nc2ccccc21	i
COc1cc(C2C(C#N)=C(N)OC3=C2C(=O)CC(c2ccccc2)C3)ccc1OCc1ccccc1 (stereo not given)	37%*
CC(C)c1[nH]nc2c1C1(CCN(Cc3ccccc3)CC1)C(C#N)=C(N)O2	31%*
CSc1ccc(C2C(C(=O)OC3CCCCC3)=C(C)Nc3nnnn32)cc1 (stereo not given)	i
O=C(Nc1ccccc1[N+](=O)[O-])c1cccc(S(=O)(=O)N2CCc3ccccc3C2)c1	40%*
COc1ccc2oc(=O)c(NC(=O)/C=C/c3ccccc3)cc2c1	i
CCN(CC)CCNC(=O)C1(O)c2ccccc2NC(=O)N1c1ccccc1 (stereo not given)	i
